Screens: PubChem, several laboratories
Most compounds without a hit are left out; they make up all but 3.1% or so of the library.
PP5 inh: PP5 phosphatase inhibitors, primary screen, biochemical, fluorescence; Serine/threonine-protein phosphatase 5 (Homo sapiens), P53041; purified PP5c, OMFP substrate fluorescence; inhibition, % at 6.7 µM; actives 0.18% (n = 320,000);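 active = inhibition above the campaign's mean inhibition across all tested compounds plus 3 SD, cut at about 9.5% in these data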;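 also: 0% = DMSO only and 100% = 100 µM cantharidin control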
Beta apoptosis: inhibitors of cytokine-induced beta cell apoptosis, primary screen, luminescence; INS-1E cytokine-induced death, ATP luminescence, 48 h; percent of positive-control rescue, neutral wells zero; protection from apoptosis, % (no concentration beside the values); actives 0.8% (n = 300,000);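 active = Every replicate reaches about 75%, or at least half do and their mean reaches it too, limit read from the data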;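 also: 0% = cytokine-treated negative control wells and 100% = positive control rescue; higher means more ATP so stronger rescue from cytokine killing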
CSC inhib: cancer stem cell viability inhibitors, primary screen, luminescence. cancer stem cell-like cells viability. actives 1.1% (n = 300,000). inhibition, % at 7.5 µM. AID 2717, 2010; in the data active = inhibition above about 75%; tested in HMLE shEcad cells
SKKanGAS inh: S. pyogenes SKKanGAS growth inhibitors in kanamycin, primary screen, streptokinase expression inhibitor project, SKKanGAS strain, BacTiter-Glo luminescence | 6 h | inhibition, % at 7.5 µM | actives 1.3% (n = 300,000) | AID 1662, 2009;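 active = mean replicate score, as percent of positive control median, at least 50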;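 also: strain carries kanamycin resistance gene driven by streptokinase promoter and grows in 40 µg/ml kanamycin; loss of luminescence reflects streptokinase promoter inhibition or plain growth inhibition; 0% = median of DMSO wells and 100% = positive control at its reference dose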
PP1 counter: PP1-alpha phosphatase inhibitors, primary screen, counter-screen for PP5 inhibitor project, biochemical, fluorescence, OMFP substrate, single point. Serine/threonine-protein phosphatase PP1-alpha catalytic subunit (Homo sapiens), P62136. purified PP1alpha. inhibition, % at 6.7 µM. actives 0.9% (n = 320,000). AID 2235, 2010;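 active = inhibition above the mean inhibition of all tested compounds plus 3 SD, computed separately for each screening campaign, cut at about 15% in these data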
Target sequence (P62136 whole entry, looked up): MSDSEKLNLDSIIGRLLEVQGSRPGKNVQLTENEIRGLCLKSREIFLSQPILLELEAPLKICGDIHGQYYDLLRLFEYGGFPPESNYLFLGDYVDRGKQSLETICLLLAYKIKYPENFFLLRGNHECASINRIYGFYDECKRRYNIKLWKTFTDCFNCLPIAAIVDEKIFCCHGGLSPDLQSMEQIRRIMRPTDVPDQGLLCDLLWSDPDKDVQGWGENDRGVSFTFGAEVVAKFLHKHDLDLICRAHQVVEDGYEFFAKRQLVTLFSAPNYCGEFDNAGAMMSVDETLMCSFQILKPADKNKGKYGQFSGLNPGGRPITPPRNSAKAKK
* hit, by the source's call.

CS(=O)(=O)N(CC(=O)N1CCc2ccccc2C1)c1ccccc1F was read as PP5 inh 0, Beta apoptosis -3, CSC inhib -8, SKKanGAS inh -5 and PP1 counter -3.
`CC(=O)Nc1ccc(S(=O)(=O)N(C)CC(=O)Nc2ccccc2N2CCOCC2)cc1` gave PP5 inh -1, Beta apoptosis -2, CSC inhib -13, SKKanGAS inh 8 and PP1 counter -1.
`Fc1ccc(Nc2nc(N/N=C/c3ccco3)nc(N3CCCCC3)n2)cc1` gave PP5 inh 1, Beta apoptosis 8, CSC inhib 5, SKKanGAS inh 68* and PP1 counter 4.
CCCCn1c(N)c(N(CC(C)C)C(=O)c2ccc(C)c(S(=O)(=O)N3CCCCC3)c2)c(=O)[nH]c1=O was read as PP5 inh -2, Beta apoptosis -3, CSC inhib 3, SKKanGAS inh 13 and PP1 counter -2.
CSc1c(SCc2ccccc2)cnn(-c2ccccc2)c1=O was read as PP5 inh 4, Beta apoptosis -4, CSC inhib 79*, SKKanGAS inh 7 and PP1 counter 4.
For CSCCC(N=C(NS(=O)(=O)c1ccccc1)c1ccccc1)C(=O)O (stereo not given) the results were PP5 inh 0, Beta apoptosis 2, CSC inhib 1, SKKanGAS inh -4 and PP1 counter 1.
Screening O=[N+]([O-])c1cc(Cl)c(O)c2ncccc12 returned SKKanGAS inh 51*.
For O=C(C[n+]1ccccc1)NNc1ccccc1 the results were PP5 inh 4, Beta apoptosis -3, CSC inhib 114*, SKKanGAS inh 0 and PP1 counter -1.
`O=C(Nc1cccc(NC(=O)c2cc([N+](=O)[O-])ccc2Cl)n1)c1cc([N+](=O)[O-])ccc1Cl` gave PP5 inh 0, Beta apoptosis 104*, CSC inhib 67, SKKanGAS inh 1 and PP1 counter 4.
Screening COC(=O)c1ccccc1S(=O)(=O)N1CCC(C(=O)NCCC2=CCCCC2)CC1 returned PP5 inh 0, Beta apoptosis 2, CSC inhib -14 and PP1 counter -1.
Screening Cc1nc2ncnn2c(N2CCCC(C(=O)Nc3ccccc3Br)C2)c1C (stereo not given) returned PP5 inh 1, Beta apoptosis -4, CSC inhib 8, SKKanGAS inh 1 and PP1 counter -1.
`Cc1ccc(C(=O)NCc2nnc(SCC(=O)NC(C)c3ccccc3)n2C)cc1` (stereo not given) gave PP5 inh -1, Beta apoptosis -2, CSC inhib -4, SKKanGAS inh 7 and PP1 counter -2.
`COc1ccc(NC(C)=O)cc1S(=O)(=O)N1CCN(C/C=C/c2ccccc2)CC1` gave PP5 inh 2, Beta apoptosis -6, CSC inhib 2, SKKanGAS inh 2 and PP1 counter 4.
`O=[N+]([O-])c1cc(C(F)(F)F)ccc1NCCCCNS(=O)(=O)c1ccc(Cl)cc1` gave PP5 inh 3, Beta apoptosis 88*, SKKanGAS inh 15 and PP1 counter 6.
CCN(CC)CCCNC(=O)c1cc(-c2ccccc2)c(N2CCCCC2)s1 was read as PP5 inh 0, Beta apoptosis 20, CSC inhib 83*, SKKanGAS inh 1 and PP1 counter -1.
For COc1ccc(/C=C/C(=O)NC(=S)N2CCN(c3ccccc3OC)CC2)cc1 the results were PP5 inh -2, Beta apoptosis -6, CSC inhib 0, SKKanGAS inh 59* and PP1 counter -5.
`COC(=O)c1cc(C(=O)Nc2nc3ccccc3[nH]2)cc([N+](=O)[O-])c1` gave PP5 inh 0, Beta apoptosis 10, CSC inhib -11, SKKanGAS inh 63* and PP1 counter 1.
COc1ccc(-c2ccnc(SCC(=O)c3ccc(OC)c(OC)c3)n2)cc1 was read as PP5 inh 1, Beta apoptosis 1, CSC inhib -7, SKKanGAS inh -14 and PP1 counter 3.
For COc1ccc(C(=O)N/N=C/c2ccccc2OC(=O)c2ccccc2)cc1 the results were PP5 inh 5, Beta apoptosis 102*, SKKanGAS inh 22 and PP1 counter 3.
`Cc1cc(C)c2[nH]c(=O)c(CN(Cc3cccs3)C(=S)NCc3ccco3)cc2c1` gave PP5 inh 2, Beta apoptosis 7, CSC inhib 88*, SKKanGAS inh 11 and PP1 counter 16*.
`c1ccc(CCc2ccncc2)cc1` gave PP5 inh 2, Beta apoptosis -6, CSC inhib -7, SKKanGAS inh -4 and PP1 counter -4.
O=C(NC(Cc1ccccc1)C(=O)NCCc1ccccn1)c1ccccc1 (stereo not given) was read as PP5 inh -3, Beta apoptosis -6, CSC inhib 10, SKKanGAS inh 1 and PP1 counter -6.
Screening CC1CCC(NC(=O)CCNC(=O)c2ccccc2)CC1 (stereo not given) returned PP5 inh 0, Beta apoptosis -8, CSC inhib -1, SKKanGAS inh -5 and PP1 counter -1.
`C=CCc1c(C)nc(C)nc1N/N=C/c1ccc(N(C)C)cc1` gave PP5 inh 3, Beta apoptosis 100*, CSC inhib 9, SKKanGAS inh -3 and PP1 counter -1.
Screening CN(C)S(=O)(=O)c1cccc(NC(=S)N/N=C/c2cc(Br)ccc2O)c1 returned PP5 inh 5, Beta apoptosis 94*, CSC inhib 77*, SKKanGAS inh 107* and PP1 counter 3.
CCOc1ccc(N=C2SC(C(=O)Nc3ccccc3C#N)C(N)=C2C(=O)Nc2ccc(Cl)cc2)cc1 (stereo not given) was read as PP5 inh 4, Beta apoptosis 5, CSC inhib 16, SKKanGAS inh 36 and PP1 counter 19*.
`N#C/C(=C/c1ccc(-c2ccccc2)o1)c1nc(-c2cccs2)cs1` gave PP5 inh 1, Beta apoptosis -3, CSC inhib 11 and PP1 counter 1.
Screening CCCNC1=C(N(C(C)=O)c2cccc(F)c2)C(=O)c2ccccc2C1=O returned PP5 inh 5, Beta apoptosis 126*, CSC inhib 102*, SKKanGAS inh 12 and PP1 counter 3.
Screening COC(=O)[C@@H](CC(C)C)N(Cc1ccccc1)S(=O)(=O)N(Cc1ccccc1)[C@@H](CC(C)C)C(=O)OC returned Beta apoptosis 42 and CSC inhib 27.
`O=c1c2c(nc(NCCO)n1CC1CCCCC1)-c1ccccc1CC21CCCC1` gave PP5 inh 4, Beta apoptosis 1, CSC inhib -4, SKKanGAS inh 87* and PP1 counter 3.
